S2 tox = reduces viability in counter-screen for ATXN expression inhibitors | S2 cells (HEK-293 line with an ATXN2-luciferase reporter) viability, CellTiter-Fluor protease fluorescence, 24 h | AID 651635 | 400,000 tested, 0.49% active | Potency, µM (top dose mostly 56.7 µM), usual class: cytotoxic; further: potency means the concentration at half of the fitted maximal effect; nearly all actives have a fitted effect of over 40% in size
DRD3 antagonist = blocks the human D3 dopamine receptor. P35462. D3R cells, DiscoveRx beta-arrestin luminescence, antagonist mode; stronger effect = lower value. max response, negative = inhibition, %. 360,000 tested, 2.5% active; in the data active means max response below about -50%; inconclusive means no clear call, values can overlap the other calls; further: on the % scale 0 is the no-effect control and ±100 the full control effect
Target sequence (P35462 whole entry, looked up): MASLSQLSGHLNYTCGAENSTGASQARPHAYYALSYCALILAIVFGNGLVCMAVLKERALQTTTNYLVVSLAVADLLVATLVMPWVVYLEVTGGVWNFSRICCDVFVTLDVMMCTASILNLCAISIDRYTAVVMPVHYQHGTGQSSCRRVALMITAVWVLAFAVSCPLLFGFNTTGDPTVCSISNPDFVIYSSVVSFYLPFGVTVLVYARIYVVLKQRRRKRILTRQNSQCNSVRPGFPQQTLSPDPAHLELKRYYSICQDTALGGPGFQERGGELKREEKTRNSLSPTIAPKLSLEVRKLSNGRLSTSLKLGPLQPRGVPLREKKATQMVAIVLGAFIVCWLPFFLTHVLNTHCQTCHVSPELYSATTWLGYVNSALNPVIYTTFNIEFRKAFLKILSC
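Cells expressing the human receptor were seeded at 1500 cells/well, incubated overnight at 37 degrees C in 5% CO2, then exposed to library compounds with dopamine controls for 90 minutes at 37 degrees C before luminescent detection.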
Integrin act MD = activates integrin-mediated alleviation for muscular dystrophy. alpha7betagal myoblasts, beta-gal FDG fluorescence, 48 h. Potency, µM (top dose mostly 38.3 µM), for inactives: at the top dose activation, hits mostly activators. 350,000 tested, 0.064% active. AID 624291;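 further: potency means the concentration at half of the fitted maximal effect; 100% = response of the positive control SU9516; nearly all actives have a fitted effect of over 60% in size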
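Alpha7betagal+/- myoblasts (passage 13) were plated 16-24 hr, then exposed to compounds (1:260 dilution of DMSO stock) for 48 hours at 37C. After MPER lysis, β-galactosidase reporter activity was read as FDG fluorescence (ex 480/em 540) after 30 minutes.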
ATXN2 expr inh = ATXN2 expression inhibition | HEK-293 ATXN2-luciferase reporter, luminescence, 24 h | Potency, µM (series often up to 57 µM), for the others: at the top dose activity change, negative = inhibition, most hits filed as inhibitors | 360,000 tested, 0.72% active | AID 1745845; further: potency means the concentration at half of the fitted maximal effect; on the % scale 0 is the no-effect control and ±100 the full control effect; nearly all actives have a fitted effect of over 55% in size
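qHTS (up to 57 uM final) was run with 24 h compound exposure of reporter cells at 37 °C. Each well was multiplexed: SteadyGlo luminescence measured ATXN2-luciferase expression after a fluorogenic Gly-Phe-AFC viability readout (25 uM final).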
IL-1B inflam inh = inhibitors of inflammasome signaling (IL-1 beta secretion). activity change, % at 57.5 µM. 360,000 tested, 4.7% active. THP-1 LPS/ATP IL-1B secretion, AlphaLISA, 16 h; stronger effect = lower value; in the data active means activity change below about -50%; inconclusive means mostly about -30% to -49%; further: on the % scale 0 is the no-effect control and ±100 the full control effect
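THP-1 cells pretreated 1 hr with compounds (up to 57.5 uM final), then stimulated with LPS (250 ng/mL final) plus ATP (1.25 mM final); secreted IL-1B measured by AlphaLISA after 16 hr, decreased signal indicating inhibition.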
D3 ag = agonists of human D3 dopamine receptor; AID 652048; D3R DiscoveRx beta-arrestin cells, luminescence, 90 min; 410,000 tested, 0.58% active; max activation, %; in the data active means max activation above about 30%; further: 0% is about no effect
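Cells at 1500/well, incubated overnight, then treated with pinned compounds (dopamine as control) for 90 min at 37 degrees C. DiscoveRx reagent added for 30 - 60 minutes at room temperature; luminescence read.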
Numbers without * were called inactive; i = inactive; u = inconclusive; x = not tested or not shown; [ ] = dose if it differs, or a comment. Most compounds without a hit are left out; they make up all but 7% or so of the library. Unless noted, the call rests on the fitted dose curve; in most records, active means well fitted curve in the direction sought with a large enough effect; inconclusive means small, poorly fitted or top-dose-only effect, or another doubt; inactive means no such curve, though single readings can be large; an effect the other way counts as inactive or inconclusive.

SMILES	S2 tox	DRD3 antagonist	Integrin act MD	ATXN2 expr inh	IL-1B inflam inh	D3 ag
Cc1c(OCC(=O)N[C@@H](Cc2ccccc2)C(=O)O)ccc2c1oc(=O)c1ccccc12	i	9.3	6.9%	5.7%	-8.8	31.0*
O=C1CSC(=Nc2ccccc2Cl)N1	i	-28.3	0.0%	22.9%	3.1	-7.0
COc1ccc(OC)c(CN2CCCCCC2)c1	i	-0.4	8.1%	0.1%	-6.5	-8.6
COc1ccc(C(=O)C2CCN(C(=S)Nc3ccc(F)cc3)CC2)cc1	i	-6.3	-23.2%	7.3%[11.3 µM]	-63.1*	-12.0
CN(C)/C=N/c1ncc(C(=O)c2ccc(-c3ccccc3)cc2)s1	i	4.7	24.9%	-1.6%	-52.5*	1.6
Cc1ccc(C)c(S(=O)(=O)N2CCCC2CNC(=O)C(=O)NCC2CCCO2)c1 (stereo not given)	i	-14.9	17.7%	4.2%	2.0	-5.1
Cc1ccc2nc(N3CCN(C(=O)c4cccs4)CC3)c(C#N)cc2c1	i	15.4	12.0%	-7.3%	-58.8*	-4.3
CCOC(=O)C1(CCc2ccccc2)CCN(Cc2cc(OC)c(OC)cc2OC)CC1	i	-13.0	-45.4%	u	-53.8*	-12.0
COc1ccc(-c2csc(N(CCCN(C)C)C(=O)c3cccs3)n2)cc1	u	-58.3*	-47.4%	-30.7%	-56.7*	-51.0
O=C(CN1C(=O)COc2ccccc21)NCc1ccc(C(=O)O)cc1	i	-12.6	9.7%	1.8%	-7.7	0.5
O=C(CCOc1ccccc1)Nc1ccc(Cl)c(S(=O)(=O)N2CCOCC2)c1	u	8.1	-34.4%	11.6%	-71.8*	3.6
CN[C@@H]1[C@@H](O)[C@@H](O[C@@H]2[C@@H](O)[C@H](OC3OC(CN)=CCC3N)[C@@H](N)C[C@H]2N)OC[C@]1(C)O (stereo not given in full)	i	x	x	x	x	-6.9
CCC(=O)OC1(C#CCOc2ccc(OC)cc2)CCN(C)CC1	i	20.0	-9.3%	-11.1%	5.4	-9.5
COc1ccccc1-c1cc2nc(-c3ccccc3)cc(N3CCN(C(=O)c4ccoc4)CC3)n2n1	u	48.2	-34.3%	u	10.5	20.0
COc1cc([C@@H]2c3cc4c(cc3[C@@H](O)[C@H]3COC(=O)[C@H]23)OCO4)cc(OC)c1O[Si](C)(C)C(C)(C)C	x	2.8	-7.0%	u	-87.9*	3.4
O=C(NOCC1CC1)c1ccc(F)c(F)c1Nc1ccc(I)cc1Cl	u	x	x	30.6µM*	x	-10.5
CCOCCOC(=O)COc1ccc2c(=O)c(Oc3ccc(OC)cc3)coc2c1	i	0.0	6.0%	x	9.8	2.0
CCc1ccc(-n2nc3ccc(NC(=O)c4ccc5c(c4)OCO5)cc3n2)cc1	u	-23.0	-5.1%	u	7.5	2.5
Cc1ccc([N+](=O)[O-])c(OCCCN2CCC(Cc3ccccc3)CC2)c1	u	-95.5*	-60.5%	x	-60.3*	-1.5
Cc1ccc2[nH]c3c(Cl)ncnc3c2c1	i	-21.5	17.6%	7.9%	x	-4.3
COc1cc(C(=O)NCCCN2CCCC2=O)ccc1OCc1ccc(Cl)cc1Cl	i	-6.8	-27.4%	-7.7%	-52.1*	1.1
Fc1ccccc1N1CCN(C(c2ccccn2)c2nnnn2C2CCCCC2)CC1 (stereo not given)	i	4.9	9.0%	5.4%	-6.1	0.5
CCOC(=O)C1CCCN(S(=O)(=O)c2cc(OCC(N)=O)c(C)cc2Cl)C1 (stereo not given)	u	23.2	-18.2%	1.0%	-92.4*	14.7
CCN(CC)CCN(C(=O)c1ccc2c(c1)CCCC2)c1nc2cc(OC)c(OC)cc2s1	i	-9.8	-24.9%	u	-81.8*	-9.2
COc1ccc(CCN(C)CCc2ccc(OC)c(OC)c2)cc1OC	i	-20.8	x	-7.6%	-0.4	-65.5
COc1ccc(OC)c(/C=N/NC(=O)c2cc(-c3ccc(C)o3)nc3ccccc23)c1	i	19.6	-19.3%	5.5%	-1.3	37.4*
CCC(=O)N1CCN(c2ccc(Cl)cc2NC(=O)Cc2ccc(Cl)cc2)CC1	u	-3.0	-28.5%	u	u	-5.9
O=C(COc1ccc(Cl)cc1Cl)N1CCCN(C(=O)COc2ccc(Cl)cc2Cl)CC1	i	17.6	-52.0%	u	-75.9*	-2.9

Screens from PubChem BioAssay.
